Reference: PubChem BioAssay AID1619 (SRMLSC, 2009)
About 830 (0.38%) of roughly 220,000 compounds were called active.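 How the source made its calls: active means compound inhibiting the enzyme by more than half at any dose during confirmatory dose-response retesting; inconclusive means strong single-dose inhibitors picked by rank but not retested; inactive means the rest.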 Not all results are given here. Results with a measured potency or affinity are listed apart.

The compounds below were run against Leucine aminopeptidase (Plasmodium falciparum (isolate 3D7)) (UniProt Q8IL11) (assay: P. falciparum M17LAP inhibitors, primary screen, biochemical, fluorogenic H-Leu-NHMec substrate, 1536-well (AID 1619;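 further: plate controls were full reaction with DMSO carrier for no effect and no enzyme background for full effect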)). Conditions: recombinant M17LAP, H-Leu-NHMec fluorogenic kinetic assay; at 30 µM; active compounds read high.
Sequence of Leucine aminopeptidase (Plasmodium falciparum (isolate 3D7)) (Q8IL11 whole entry, looked up): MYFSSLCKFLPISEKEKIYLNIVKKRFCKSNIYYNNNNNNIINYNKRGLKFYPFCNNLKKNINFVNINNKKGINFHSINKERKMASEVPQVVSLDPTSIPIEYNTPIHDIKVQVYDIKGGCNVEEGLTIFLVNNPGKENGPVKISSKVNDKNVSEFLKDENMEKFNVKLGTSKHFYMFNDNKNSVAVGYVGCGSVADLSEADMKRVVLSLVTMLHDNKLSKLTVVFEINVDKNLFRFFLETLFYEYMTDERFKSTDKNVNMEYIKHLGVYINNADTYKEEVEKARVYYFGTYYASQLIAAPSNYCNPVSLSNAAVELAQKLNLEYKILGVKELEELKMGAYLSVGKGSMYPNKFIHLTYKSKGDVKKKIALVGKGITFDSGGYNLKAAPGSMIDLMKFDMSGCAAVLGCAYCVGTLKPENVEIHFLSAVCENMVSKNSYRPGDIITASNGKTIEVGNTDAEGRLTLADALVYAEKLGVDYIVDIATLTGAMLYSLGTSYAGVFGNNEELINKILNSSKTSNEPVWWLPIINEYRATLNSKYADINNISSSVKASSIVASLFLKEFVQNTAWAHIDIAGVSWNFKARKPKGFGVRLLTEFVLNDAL

inhibition, inactive:
COc1ccc(NC(=O)CN(c2ccccc2)S(=O)(=O)N(C)C)cc1Cl -2.44%, COc1ccccc1-c1nnc(SCC(=O)N2CCOCC2)o1 -5.18%, Cc1ccc(S(=O)(=O)NC(=O)c2cc(C)n(-c3ccccc3)c2C)cc1 24.3%, Cc1ccc(S(=O)(=O)NC(=O)c2cc(C)n(-c3ccc(N(C)C)cc3)c2C)cc1 30.1%, CCOC(=O)c1cc(NC(=O)C2C3CCC(O3)C2C(=O)O)cc(C(=O)OCC)c1 (centres undefined) -8.46%, CCOC(=O)c1c(NC(=O)/C=C/C(=O)O)sc(C)c1-c1ccc(F)cc1 9.12%, O=C(O)C1C2CCC(O2)C1C(=O)Nc1ccc(F)cc1 (centres undefined) -6.52%, CCCOC(=O)c1c(-c2ccc(C)cc2C)csc1NC(=O)C1C2CCC(O2)C1C(=O)O (centres undefined) 44.7%, COC(=O)c1c(-c2ccc(C(C)(C)C)cc2)csc1NC(=O)C1C2CCC(O2)C1C(=O)O (centres undefined) 35.5%, CCOC(=O)c1c(-c2cccc3ccccc23)csc1NC(=O)C1C2CCC(O2)C1C(=O)O (centres undefined) 26.3%, CC(/C=N/NC(=O)c1ccccn1)=C\c1ccco1 9.53%, Cc1ccc([N+](=O)[O-])cc1-c1ccc(/C=N\n2nnnc2N)o1 14.9%, CSc1ccc(Cl)c(C(=O)OCC(=O)N(C)CCC#N)c1 1.64%, Cc1ccc(C)c(N(C(=O)Cn2nnc3ccccc32)C(C(=O)NCc2ccco2)c2ccncc2)c1 (centres undefined) -0.41%, O=C1CCC(=O)N1CN(C(=O)c1ccco1)c1ccccc1 -2.98%, Cc1ccc(SCC(=O)NN2C(=O)c3ccccc3C2=O)cc1 2.07%, O=C(Cc1ccccc1)NN1C(=O)c2ccccc2C1=O 23.7%, CCOc1cc(OCC)cc(C(=O)NC(=S)Nc2cccc(C(F)(F)F)c2)c1 3%, COC(=O)c1[nH]c(C)c(/C(O)=C2\C(=O)C(=O)N(CCN3CCOCC3)C2c2ccc(C)o2)c1C (centres undefined) 3.85%, COc1ccc(/C=C/C2=NN(C)C(=O)CC2)cc1 48.2%, Cc1ccc(NC(=O)c2cc(NC(=O)c3ccccc3C(=O)O)ccc2N2CCCCC2)cc1 -63%, O=C(O)CCC(=O)Nc1ccc(N2CCCCC2)c(C(=O)O)c1 10.6%, C/C(=N\NC(N)=S)C1(C)CC2(CC(C)(C)OC2=O)C(=O)O1 (centres undefined) -1.04%, O=C(CSc1nccc(=O)[nH]1)N1N=C2/C(=C/c3ccco3)CCCC2C1c1ccco1 (centres undefined) 13.7%, Nc1nc(SCC(=O)N2N=C3/C(=C/c4ccco4)CCCC3C2c2ccco2)n[nH]1 (centres undefined) 9.23%, COc1c(Cl)cc(-c2noc(C)c2C(=O)NCc2ccc3c(c2)OCO3)cc1Cl 2.83%, Cc1ccnc(NC(=O)C2CCC(CNc3c(N4CCCC4)c(=O)c3=O)CC2)c1 (centres undefined) 15.6%, CC(C)Nc1nnc(SC(C)C(=O)Nc2ccc(Cl)cn2)s1 (centres undefined) 5.71%, COC(=O)N/N=C/c1ccc(OC(=O)/C=C/c2ccco2)cc1 -6.97%, CCOc1cccc2sc(N(CCN(CC)CC)C(=O)c3cccc([N+](=O)[O-])c3)nc12 3.1%, COc1cc(NS(=O)(=O)c2ccc(NC(C)=O)cc2)nc(OC)n1 -0.66%, O=C(CSC1=NCCS1)Nc1ccc(S(=O)(=O)NC2CCCCC2)cc1 8.51%, O=C(COC(=O)c1n[nH]c2ccccc12)c1cc(F)ccc1F 3.93%, COC(=O)c1cc(NC(C)=O)ccc1N1CCOCC1 8.76%, CC(C)(C)c1ccc(C2C(C#N)=C(N)Oc3n[nH]c(-c4cccnc4)c32)cc1 (centres undefined) 3.44%, Cc1ccc(Cn2ccc(NC(=O)c3cc4nc5c(c(C(F)(F)F)n4n3)CCc3ccccc3-5)n2)cc1 13.9%, COc1ccc(NC(=O)Cc2ccccc2)cc1 34.6%, COc1ccc(OC)c(NC(=O)C(CC(=O)O)Cc2ccc(Cl)cc2)c1 (centres undefined) 35.7%, COc1ccc(NC(=O)C(CC(=O)O)C(C)c2ccccc2)cc1 (centres undefined) -2.5%, COc1ccc(C(CC(=O)Nc2ccc(F)cc2)c2ccccc2)cc1 (centres undefined) -0.86%, COc1ccc(NC(=O)C(CC(=O)O)Cc2ccc(C)cc2)cc1 (centres undefined) 53%, COc1ccc(CC(CC(=O)O)C(=O)NCc2ccccc2)cc1 (centres undefined) -4.42%, COc1ccc(NC(=O)C(Cc2ccccc2)n2cccc2)cc1 (centres undefined) -2.31%, CCOc1ccc(NC(=O)C(CC(=O)O)Cc2ccccc2)cc1 (centres undefined) 1.68%, CCOC(=O)Nc1ccc2nc3n(c(=O)c2c1)CCCCC3 9.64%, COc1ccc2ccccc2c1CN1CCN(Cc2ccccc2)CC1 7.12%, CN1CCN(c2cc(=O)n(Cc3ccc(F)cc3)c(=O)[nH]2)CC1 -0.83%, COc1ccc(-c2nc(=S)[nH][nH]2)cc1OC -3.54%, O=C(O)CC(NNC(=O)c1ccccc1)C(=O)Nc1ccc([N+](=O)[O-])cc1 (centres undefined) 4.13%, O=C(O)CC(Cc1ccc(Cl)cc1)C(=O)Nc1ccc([N+](=O)[O-])cc1 (centres undefined) 44.7%, c1ccc(COc2ccc(CNCc3cccs3)cc2)cc1 0.61%, Cc1cc(NC(=O)CSc2nnc(CNc3ccc(F)cc3)n2C2CCCCC2)no1 -6.09%, COc1cc2nc(C3CCC3)nc(N3CCN(c4ccccc4OC)CC3)c2cc1OC 7.31%, CCOc1c(Br)cc(CNc2ccc3c(c2)OCCO3)cc1OC 2.99%, COc1cc(CO)cc(Br)c1OCC(=O)O -4.17%, COc1cc(CNc2ccc(N3CCOCC3)cc2)cc(Br)c1OC -2.11%, CCOc1c(Br)cc(CNC2CCCCCCC2)cc1OC -3.96%, CCOC(=O)c1nc(Nc2ccc(C(=O)O)cc2)c2ccccc2n1 23.8%, CCOc1ccc(N2C(=O)/C(=C/c3ccccc3)N=C2SC)cc1 2.97%, COC1=C(OC)C(=O)C(CCCCCCCCCCO)=C(C)C1=O -2.37%, CS(=O)(=O)N(CC(=O)NC1CCCCC1)Cc1ccc(Cl)cc1 4.5%, O=C(CN1c2cccc3cccc(c23)S1(=O)=O)Nc1ccccc1 2.82%, O=C(CN1C(=O)c2ccccc2S1(=O)=O)Nc1cccnc1 27.9%, CN(c1cccc(NC(=O)CN2C(=O)c3ccccc3S2(=O)=O)c1)S(C)(=O)=O 51.6%, O=C(CN1C(=O)c2ccccc2S1(=O)=O)NC1CCCC1 33.2%, O=C(CCN1C(=O)c2ccccc2S1(=O)=O)Nc1ccccc1 6.82%, CC(C)NC(=O)CN1C(=O)c2ccccc2S1(=O)=O 7.45%, O=C(CN1C(=O)c2ccccc2S1(=O)=O)NC1CCCCCC1 5.61%, COc1ccc(NC(=O)CN2c3cccc4cccc(c34)S2(=O)=O)c(OC)c1 13.8%, COc1ccc(NS(=O)(=O)c2cccc(C(=O)N/N=C/c3ccc4c(c3)OCCO4)c2)cc1 6.63%, COc1ccccc1-c1noc(-c2cccnc2)n1 -3.7%, CCOC(=O)c1[nH]c(C)c(C(=O)N2CCc3c([nH]c4ccccc34)C2c2ccccn2)c1C (centres undefined) -1.65%, COC(=O)C(C(=O)NCC1CCCO1)C1CCCCCC1 (centres undefined) 13.6%, COC(=O)CSC(C)C(=O)Nc1nnc(C(C)C)s1 (centres undefined) -2.42%, CCOC(=O)CSC(CC)C(=O)Nc1nnc(C(C)C)s1 (centres undefined) 20.9%, CCc1nnc(NC(=O)C(CC)c2ccccc2)s1 (centres undefined) -2.8%, CC(C)c1nnc(NC(=O)CSc2nc3ccccc3s2)s1 -2.5%, CCC(Sc1nc2ccccc2s1)C(=O)Nc1nnc(C)s1 (centres undefined) 22.9%, CCc1nnc(NC(=O)C(C)C)s1 -5.28%, Cc1cc(-c2ccco2)n(CC(=O)NCCN(C)C)n1 -1.86%, CCCCNC(=O)NC12CC3CC(CC(C3)C1)C2 3.38%, S=C(Nc1ccccc1Cl)NC1CC2CCCC(C1)N2C1CC1 (centres undefined) 19.9%, COc1ccc(-c2nc3ccccc3[nH]2)cc1 12.5%, COc1ccc(-c2noc(=O)[nH]2)cc1 -9.72%, O=C(CCn1c(=O)oc2ccccc21)Nc1nccs1 0.79%, Nc1cc(C2CCCC2)nn1-c1ccccc1 16.1%, Cc1nn(CC(=O)NCCCN2CCOCC2)c(C)c1[N+](=O)[O-] 3.72%, COC(=O)NCc1cc2cc(Cl)ccc2[nH]1 8.05%, O=S(=O)(Nc1ccn(-c2ccccc2)n1)c1ccc(Br)cc1 21.4%, O=S(=O)(N/N=C\C=C\c1ccccc1)c1ccc(Br)cc1 31.2%, Cc1ccc(C(=O)Nc2ccccc2C(=O)N2CC3(C)CC2CC(C)(C)C3)cc1 (centres undefined) -0.05%, COc1ccc(C[C@H]2CN3C(=NC[C@@H]3C(C)C)N2C[C@H](C)NC(=O)c2ccc(C)c(Br)c2)cc1 -1.28%, COc1ccc2c(c1OC)C(=O)OC2Nc1nc(-c2cc3cc(Br)ccc3oc2=O)cs1 (centres undefined) -3.55%, COc1ccc2c(c1OC)C(=O)OC2Nc1nc(-c2cc3cc([N+](=O)[O-])ccc3oc2=O)cs1 (centres undefined) 42.4%
